# Experimental data taken from PubChem BioAssay AID463173 (ICCB-Longwood Screening Facility, Harvard Medical School, 2010).
# About 4,300 (8.3%) of roughly 52,000 compounds were called active. For the sample, actives were picked, then their nearest neighbours and some compounds at random. A number with no mark means an inactive call. No stated cut-off is given here; in the data, active means survival mostly below about 52% (no sharp cut-off); inactive means mostly above about 56%.
# Test system: DeltatarO mutant
# Assay: growth inhibition of S. aureus wild type versus tarO mutant, primary screen, teichoic acid synthesis inhibitors, RN4220, OD600 (AID 463173)
# Settings: OD600, 18 h, hits give low values, screened at 18.75 µg/mL (by protocol)
row,SMILES,survival
1,COc1ccc(C)c2sc(NC(=O)c3ccc(S(=O)(=O)N4CCCCC4)cc3)nc12,92%
2,O=C(Nc1ccc2nc(SCC(=O)N3CCOCC3)sc2c1)c1cccc(Cl)c1,32% (active)
3,CCOc1ccc(S(=O)(=O)N(CC(=O)Nc2ccc(OC)c(Cl)c2)c2ccccc2)cc1,75%
4,COc1ccc(NC(=O)c2sc3nc4n(c(=O)c3c2C)CCC4)cc1Cl,108%
5,CCOc1ccc(-c2cnc(NCc3ccc(OC)cc3OC)n2C)cc1,37% (active)
6,CC(C)n1nc(CC(=O)O)c2ccccc2c1=O,79%
7,FC(F)(F)COc1nc(OCC(F)(F)F)nc(N(c2ccccc2)c2ccccc2)n1,71%
8,COc1ccc(CNC(=O)Cn2ccc3cc(S(=O)(=O)N4CCCCC4)ccc32)c(OC)c1,72%
9,CC(=O)N1CCc2c(sc3nc(SCC(C)C)n(-c4ccc(C)c(Cl)c4)c(=O)c23)C1,45% (active)
10,Cc1ccc2c(=O)cc(C(=O)Nc3ccc(S(=O)(=O)N(C)Cc4ccccc4)cc3)oc2c1C,92%
11,COc1ccc(-n2nc3ccc(NC(=O)c4cc5ccccc5o4)cc3n2)cc1Cl,159%
12,COc1ccc(OCC(=O)N2CCC(c3nc4ccccc4s3)CC2)cc1,68%
13,COc1ccc(CCNc2nc3ccccc3c3nc(-c4cccc(C)c4)nn23)cc1OC,20% (active)
14,Cc1ccc(C(=O)O)cc1Nc1nc2ccccc2n2nnnc12,82%
15,O=C(c1cc2sccc2n1Cc1ccccc1)N(Cc1ccco1)Cc1cccs1,96%
16,Cc1ccc(-c2nnc(Nc3cccc(O)c3)c3ccccc23)cc1S(=O)(=O)NCC1CCCO1 (stereo unspecified),74%
17,COc1ccc(C2C(C#N)=C(N)Oc3cc4c(cc32)OCO4)cc1 (stereo unspecified),79%
18,Cc1ccccc1-c1nc(CS(=O)(=O)CC(=O)Nc2c(C)cccc2C)c(C)o1,92%
19,CCc1ccc(NC(=O)Cn2c(=O)n(-c3cc(C)cc(C)c3)c(=O)c3oc4ccccc4c32)cc1,73%

row,SMILES,survival
1,CCn1c(SCc2ccccc2Cl)nc(=O)c2c(C(=O)OC)cc(C3CC3)nc21,77%
2,CN1CCN(C(=O)c2ccc3c(c2)N(Cc2c(F)cccc2Cl)C(=O)c2ccccc2S3)CC1,85%
3,COc1ccc(NC(=O)Cn2c(SCc3ccc(F)cc3)nc3cccnc32)cc1OC,74%
4,COc1ccc(NC(=O)Cn2cc(C(=O)C3CC3)c3ccccc32)cc1,88%
5,COc1ccc(N2CCN(c3nc4ccc(C)cc4n4nnnc34)CC2)cc1,-5% (active)
6,CCOc1ccccc1Nc1nc2ccccc2nc1NS(=O)(=O)c1ccc(Cl)cc1,79%
7,COc1ccc(NC(=O)CCCn2c(=O)c3cccn3c3cccnc32)cc1Cl,87%
8,O=c1ccn2c(n1)OC1C(O)C(CO)OC12 (stereo unspecified),83%
9,CCc1ccc(CNc2ncc(-c3cccc(OC)c3)n2C)cc1,8% (active)
10,COc1cccc(CNC(=O)CCc2nnc3n(C)c(=O)c4sccc4n23)c1,63%
11,O=C(N/C(=C\c1ccc(F)cc1)C(=O)N1CCOCC1)c1ccccc1,98%
12,CCCCNC(=O)C1CCCN(Cc2nc(-c3ccc(Cl)cc3)oc2C)C1 (stereo unspecified),77%
13,COc1ccc(-c2cn3nc(N4CCCC(C(=O)Nc5cc(C)cc(C)c5)C4)sc3n2)cc1 (stereo unspecified),75%
14,Cc1nn(CC(=O)Nc2ccccc2C(F)(F)F)c(=O)c2cccn12,93%
15,CC(C)(C)OC(=O)N1CCC(c2c(C(=O)NCc3ccccn3)cnn2-c2ccccc2)CC1,101%
16,O=C(NCc1ccccc1)c1cc2sccc2n1Cc1ccc(F)cc1,88%
17,COc1ccc(OC)c(CNC(=O)c2cc(=O)[nH]c3ccc(S(=O)(=O)N4CCCCC4C)cc23)c1 (stereo unspecified),6% (active)
18,CCc1nn(CC(=O)NC(C)CC)c(=O)c2cc3c(OC)cccc3n12 (stereo unspecified),128%
19,COc1ccc(NC(=O)CN(C)S(=O)(=O)c2ccc3nc(C)sc3c2)cc1Cl,82%

row,SMILES,survival
1,CCc1cccc(NC(=O)CSc2nc3ccccc3nc2N2CCCCC2)c1,-6% (active)
2,CCc1nc2nc(C)cc(Nc3cccc(C)c3C)n2n1,82%
3,O=C(c1cccn1-c1nnc(N2CCCCC2)s1)N1CCN(c2ccccc2)CC1,0% (active)
4,Cc1cccc(Cn2c(COc3ccccc3)nc3ccccc32)c1,-2% (active)
5,COc1c(C)cc(Br)cc1C(=O)Nc1ccc(-c2nc3ncccc3o2)cc1,50%
6,Cc1nc2ccc(S(=O)(=O)N(C)CC(=O)Nc3ccc(C(C)C)cc3)cc2s1,113%
7,Cc1ccc(C(=O)Nc2ccc(F)cc2)cc1S(=O)(=O)N1CCCCCC1,69%
8,COC(=O)c1cc2sccc2n1Cc1nc(-c2cccc(Cl)c2)oc1C,83%
9,COC(=O)c1cc2oc3ccccc3c2n1CC(=O)Nc1ccc(OC)c(OC)c1,79%
10,COc1cc2c(cc1OC)C(c1ccc(Cl)cc1)N(c1ccc(C)c(F)c1)C(=O)C2 (stereo unspecified),42% (active)
11,CCOC(=O)c1c(-c2ccccc2)oc2ccc(N(C(C)=O)S(=O)(=O)c3ccc(CC)cc3)cc12,69%
12,COc1ccc(-c2nc(S(=O)(=O)c3ccc(C)cc3)c(N3CCCCC3)o2)cc1,54%
13,CCc1ccc(NC(=O)CSc2ccc(-c3cccs3)nn2)cc1,72%
14,NS(=O)(=O)c1ccc(CCNC(=O)c2nc(SCc3ccccc3F)ncc2Cl)cc1,45%
15,CCOC(=O)c1nc(Nc2ccc(C(=O)OC(C)C)cc2)c2ccccc2n1,68%
16,CCOc1ccccc1C(=O)Nc1cc2c(cc1N1CCOCC1)n(C)c(=O)n2C,77%
17,COc1ccc(NC(=O)C2CCN(C3=NS(=O)(=O)C(c4ccc(C)c(C)c4)=C3C)CC2)c(OC)c1,91%
18,O=C(Nc1ccc2oc(-c3cccnc3)nc2c1)c1cccc(Br)c1,62%
